Test results taken from PubChem BioAssay (NCI).
The panel holds about 83,000 compounds, 20% with a hit somewhere; the sample as a whole holds those more often.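 Interpretation: 100, growth as untreated; towards 0, rising growth inhibition; 0, no net growth; 0 to -100, cell death. Compounds scoring below 10 were considered active.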 Activity calls are given as the source filed them.

How the values were obtained:
Test in all cases: NCI-60 one-dose screen, 48 h (100 = growth as untreated, 0 = no growth, -100 = all killed)
HT29 colon = details: 10 µM unless noted
SNB-19 CNS = details: 10 µM unless noted
U251 CNS = details: 10 µM unless noted
PC-3 prostate = details: 10 µM unless noted
UACC-62 melanoma = details: 10 µM unless noted
LOX IMVI melanoma = details: 10 µM unless noted
SK-MEL-28 melanoma = details: 10 µM
SK-MEL-2 melanoma = details: 10 µM unless noted
SNB-75 CNS = details: 10 µM unless noted
SK-MEL-5 melanoma = details: 10 µM unless noted

Measured: growth

COc1ccc(/C=c2\sc3n(c2=O)NC2C(N=3)N(C)C(=O)N2C)cc1 (stereo not drawn)
inactive: HT29 colon 103% | SNB-19 CNS 94.1% | U251 CNS 101% | PC-3 prostate 95.6% | UACC-62 melanoma 89.1% | LOX IMVI melanoma 92.8% | SK-MEL-28 melanoma 104% | SK-MEL-2 melanoma 103%

CCN1C(=O)N(c2ccccc2)C2NN=c3s/c(=C4\C(=O)N(C(C)C)c5ccccc54)c(=O)n3C21 (stereo not drawn)
active: HT29 colon 9.74%
inactive: SNB-19 CNS 35.7% | U251 CNS 25.9% | PC-3 prostate 25.7% | UACC-62 melanoma 37.6% | LOX IMVI melanoma 31.4% | SK-MEL-28 melanoma 62.8%

CCN1C(=O)N(c2ccccc2)C2Nn3c(s/c(=C4\C(=O)N(C(C)C)c5ccccc54)c3=O)=NC21 (stereo not drawn)
inactive: HT29 colon 105% | SNB-19 CNS 96% | U251 CNS 104% | PC-3 prostate 106% | UACC-62 melanoma 97.5% | LOX IMVI melanoma 100% | SK-MEL-2 melanoma 102%

CN1C(=O)N(C)C2C1NN=c1s/c(=C\c3c[nH]c4ccccc34)c(=O)n12 (stereo not drawn)
inactive: HT29 colon 11.3% | SNB-19 CNS 27.3% | U251 CNS 14.5% | PC-3 prostate 23.4% | UACC-62 melanoma 38.3% | LOX IMVI melanoma 22.3% | SK-MEL-28 melanoma 69.4% | SK-MEL-2 melanoma 52.5%

Cn1cc(-c2ccc3ncc(-c4ccc(CC(=O)Nc5cc(C(C)(C)C)no5)cc4)nc3c2)cn1
inactive: HT29 colon 51.6% | SNB-19 CNS 62.6% | U251 CNS 40.8% | PC-3 prostate 49.7% | UACC-62 melanoma 42.6% | LOX IMVI melanoma 45.7% | SK-MEL-28 melanoma 53.2% | SK-MEL-2 melanoma 38.1%

CC1=NCC2NC(=O)NC(C)=C12 (stereo not drawn)
inactive: HT29 colon 108% | SNB-19 CNS 98.9% | U251 CNS 103% | PC-3 prostate 93.9% | UACC-62 melanoma 95.2% | LOX IMVI melanoma 101% | SK-MEL-28 melanoma 114% | SK-MEL-2 melanoma 101%

O=Nc1c(O)ccc2ccccc12.O=Nc1c(O)ccc2ccccc12.O=Nc1c([O-])ccc2ccccc12.[Fe+3]
inactive: HT29 colon 109% | SNB-19 CNS 109% | PC-3 prostate 88.9% | UACC-62 melanoma 95.6% | LOX IMVI melanoma 98.8% | SK-MEL-28 melanoma 104% | SK-MEL-2 melanoma 107%

CC[C@H](C)[C@@H](C(=O)OC)n1cc(CNC(=O)[C@@H](Cc2ccccc2)NC(=O)OCc2ccccc2)nn1
inactive: SNB-75 CNS 101% | SNB-19 CNS 93.2% | U251 CNS 91.5% | PC-3 prostate 100% | SK-MEL-5 melanoma 103% | UACC-62 melanoma 94.6% | LOX IMVI melanoma 99.5% | SK-MEL-28 melanoma 110% | SK-MEL-2 melanoma 105%

COc1ccc(-n2c(C(O)c3ccccc3)n[nH]c2=S)cc1 (stereo not drawn)
inactive: HT29 colon 113% | SNB-19 CNS 99.7% | U251 CNS 91.2% | PC-3 prostate 120% | UACC-62 melanoma 88.2% | LOX IMVI melanoma 91.4% | SK-MEL-28 melanoma 115% | SK-MEL-2 melanoma 96.7%

O=C(N=Nc1c(O)[nH]c2ccccc12)c1oc2ccccc2c1CN1CCN(c2ccccc2)CC1
active: U251 CNS -22.2% | PC-3 prostate -22.2% | UACC-62 melanoma 4.02% | LOX IMVI melanoma 2.72% | SK-MEL-28 melanoma -31.8%
inactive: HT29 colon 15.8% | SNB-19 CNS 18.6% | SK-MEL-2 melanoma 72.9%

S=C1NC2(c3ccccc3)CCC(=S)N2c2ccccc21 (stereo not drawn)
inactive: HT29 colon 105% | SNB-19 CNS 97.6% | U251 CNS 95% | PC-3 prostate 96.7% | UACC-62 melanoma 92% | LOX IMVI melanoma 99.7% | SK-MEL-28 melanoma 114%

CC[C@@H](C)[C@H](NC(=O)Cn1cc(CNC(=O)[C@@H](NC(=O)OCc2ccccc2)C(C)C)nn1)C(=O)O
inactive: SNB-75 CNS 101% | SNB-19 CNS 106% | U251 CNS 104% | PC-3 prostate 97.2% | SK-MEL-5 melanoma 102% | UACC-62 melanoma 100% | LOX IMVI melanoma 99.7% | SK-MEL-28 melanoma 113% | SK-MEL-2 melanoma 110%

O=C(CN1C=NC2C(N3CCOCC3)=NC=NC21)c1ccc(Br)cc1 (stereo not drawn)
inactive: HT29 colon 107% | SNB-19 CNS 97.2% | U251 CNS 99.8% | UACC-62 melanoma 93.1% | LOX IMVI melanoma 97.3% | SK-MEL-28 melanoma 111% | SK-MEL-2 melanoma 94.4%

CCN1C(=O)N(CC)C2C1NN=c1s/c(=C3\C(=O)N(CC(C)(C)C)c4ccccc43)c(=O)n12 (stereo not drawn)
inactive: SNB-19 CNS 33.1% | U251 CNS 21% | PC-3 prostate 20.8% | UACC-62 melanoma 36.1% | LOX IMVI melanoma 38.7% | SK-MEL-28 melanoma 64% | SK-MEL-2 melanoma 53.6%
active: HT29 colon 6.57%

CN1C(=O)N(C)C2(c3ccccc3)n3c(s/c(=C\c4ccccc4)c3=O)=NNC12c1ccccc1 (stereo not drawn)
inactive: HT29 colon 95.5% | SNB-19 CNS 98% | U251 CNS 96.4% | PC-3 prostate 74.2% | UACC-62 melanoma 81.2% | LOX IMVI melanoma 86.2% | SK-MEL-28 melanoma 101% | SK-MEL-2 melanoma 99.7%

O=C(CCc1nnc2sc(-c3ccc(Cl)cc3Cl)nn12)c1nc2ncccc2[nH]1
active: HT29 colon -13% | U251 CNS -74.2% | UACC-62 melanoma -36.6% | LOX IMVI melanoma -88.3% | SK-MEL-28 melanoma -9.94% | SK-MEL-2 melanoma -11.5%
inactive: SNB-19 CNS 26.9%

CC(C)[C@H](NC(=O)Cn1cc(C(=O)O)nn1)C(=O)O
inactive: SNB-75 CNS 104% | SNB-19 CNS 105% | U251 CNS 100% | PC-3 prostate 94.1% | SK-MEL-5 melanoma 98.6% | UACC-62 melanoma 103% | LOX IMVI melanoma 104% | SK-MEL-28 melanoma 111% | SK-MEL-2 melanoma 127%

CCN(CCO)CCNc1ccc(C)c2sc3cc(Cl)ccc3c(=O)c12
inactive: SNB-19 CNS 44.5% | SK-MEL-2 melanoma 94.4%
active: HT29 colon -77.3% | U251 CNS -32.1% | SK-MEL-5 melanoma -94.3% | UACC-62 melanoma -53.1% | LOX IMVI melanoma -94.8% | SK-MEL-28 melanoma -61.7%

COc1cccc(C2=NN3C(C2)c2ccccc2OC3c2ccc(/C=C3\SC(=O)NC3=O)cc2)c1 (stereo not drawn)
inactive: HT29 colon 111% | SNB-19 CNS 105% | U251 CNS 102% | SK-MEL-5 melanoma 91.8% | UACC-62 melanoma 104% | LOX IMVI melanoma 70.5% | SK-MEL-28 melanoma 104% | SK-MEL-2 melanoma 97.8%

COc1ccc2[nH]c(O)c(N=NC(=O)c3oc4ccccc4c3C)c2c1
active: U251 CNS 2.05%
inactive: HT29 colon 27.3% | SNB-19 CNS 42.7% | PC-3 prostate 21.8% | UACC-62 melanoma 34.3% | LOX IMVI melanoma 16.3% | SK-MEL-28 melanoma 15.8% | SK-MEL-2 melanoma 70.9%

O=C1N=c2ccccc2=C1c1sc(=Nc2ccccc2)n(Nc2ccccc2)c1O
inactive: HT29 colon 112% | SNB-19 CNS 101% | U251 CNS 97.5% | PC-3 prostate 97.3% | UACC-62 melanoma 92.1% | LOX IMVI melanoma 100% | SK-MEL-28 melanoma 112% | SK-MEL-2 melanoma 103%

CN1C(=O)N(C)C2C1NN=c1s/c(=C\c3ccc(Cl)cc3Cl)c(=O)n12 (stereo not drawn)
inactive: HT29 colon 15% | SNB-19 CNS 26.5% | U251 CNS 27.5% | PC-3 prostate 20% | UACC-62 melanoma 30% | LOX IMVI melanoma 19.7% | SK-MEL-28 melanoma 58.7% | SK-MEL-2 melanoma 57%

CCCc1c(C)c2sc(=O)[nH]c2[nH]c1=O
inactive: HT29 colon 110% | SNB-19 CNS 101% | U251 CNS 99.5% | SK-MEL-5 melanoma 100% | UACC-62 melanoma 105% | LOX IMVI melanoma 100% | SK-MEL-28 melanoma 110%

COc1ccccc1C(=O)/C=C/c1ccccc1
inactive: HT29 colon 56.6% | SNB-19 CNS 82.8% | U251 CNS 43.8% | PC-3 prostate 75.3% | UACC-62 melanoma 85.2% | LOX IMVI melanoma 76.2% | SK-MEL-28 melanoma 105% | SK-MEL-2 melanoma 104%
